{
  "source": "the supplement of paper PMC9844399",
  "note": "Structures can show the parent of a compound that is named as a salt.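 For MALAT1 nuclear FISH intensity, robust Z-score vs DMSO in this document: High-content confocal imaging of branched-DNA amplified FISH in 384-well plates, Hoechst-defined nuclei, score is well value minus plate DMSO median over DMSO robust SD, four wells per compound.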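 For nuclear count per well, robust Z-score vs DMSO in this document: Hoechst-stained nuclei counted by automated confocal imaging of four fields per well in 384-well plates, with the robust Z-score based on the per-plate DMSO median and robust SD.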",
  "data": [
    {"test_system": "HeLa", "test": "nuclear count per well, robust Z-score vs DMSO; higher = more cells (less toxicity)", "settings": "10 µM; 6 h", "values": [
      {"molecule": "Cn1c(=O)c2nc[nH]c2n(C)c1=O", "note": "[Theophylline]", "nuclear count per well": 0.245},
      {"molecule": "CCCCC[C@H](O)/C=C/[C@@H]1[C@H]2C/C(=C/CCCC(=O)O)O[C@H]2C[C@H]1O", "note": "[Prostaglandin I2]", "nuclear count per well": -0.728},
      {"molecule": "CCCc1c(OCCCCc2nnn[nH]2)ccc(C(C)=O)c1O", "nuclear count per well": -0.652},
      {"molecule": "COc1ccc(C[C@@H]2c3cc(OC)c(OC)cc3CC[N@+]2(C)CCC(=O)OCCCCCOC(=O)CC[N@@+]2(C)CCc3cc(OC)c(OC)cc3[C@H]2Cc2ccc(OC)c(OC)c2)cc1OC", "note": "[Cisatracurium Besylate]", "nuclear count per well": 0.507},
      {"molecule": "COc1ccc(C[C@H](N)C(=O)N[C@H]2[C@@H](O)[C@H](n3cnc4c(N(C)C)ncnc43)O[C@@H]2CO)cc1", "note": "[Puromycin.2HCl]", "nuclear count per well": -7.39}
    ]},
    {"test_system": "HeLa", "test": "MALAT1 nuclear FISH intensity, robust Z-score vs DMSO; higher = more nuclear MALAT1 lncRNA, active = -3 or less", "settings": "10 µM; 6 h", "values": [
      {"molecule": "C[C@H](CCC(=O)NCCS(=O)(=O)O)[C@H]1CC[C@H]2[C@@H]3[C@@H](O)C[C@@H]4C[C@H](O)CC[C@]4(C)[C@H]3CC[C@]12C", "note": "[Tauroursodeoxy cholic acid dihydrate]", "MALAT1 nuclear FISH intensity": "0.574 (inactive)"},
      {"molecule": "C/C(=C\\C(=O)OCCCCCCCCC(=O)O)C[C@@H]1OC[C@H](C[C@@H]2O[C@H]2[C@@H](C)[C@H](C)O)[C@@H](O)[C@H]1O", "note": "[Mupirocin]", "MALAT1 nuclear FISH intensity": "-0.317 (inactive)"},
      {"molecule": "C[C@H]1c2cccc(O)c2C(=O)C2=C(O)[C@]3(O)C(=O)C(C(N)=O)=C(O)[C@@H](N(C)C)[C@@H]3[C@@H](O)[C@@H]21", "note": "[Doxycycline Monohydrate]", "MALAT1 nuclear FISH intensity": "-0.763 (inactive)"},
      {"molecule": "O=C1O[C@H]([C@@H](O)CO)C(O)=C1O", "note": "[L-Ascorbic Acid]", "MALAT1 nuclear FISH intensity": "-1.69 (inactive)"},
      {"molecule": "CN1CCC(=C2c3ccccc3C=Cc3ccccc32)CC1", "MALAT1 nuclear FISH intensity": "-0.0895 (inactive)"},
      {"molecule": "Clc1cccc(Nc2nnc(-c3ccccc3)c3ccccc23)c1", "MALAT1 nuclear FISH intensity": "-1.07 (inactive)"},
      {"molecule": "COC(=O)Nc1nc2cc(C(=O)c3ccccc3)ccc2[nH]1", "note": "[Mebendazole]", "MALAT1 nuclear FISH intensity": "-1.33 (inactive)"},
      {"molecule": "CCCCCCCCCCCCCCCC(=O)N[C@@H](COP(=O)(O)O)C(=O)O", "MALAT1 nuclear FISH intensity": "-1.25 (inactive)"},
      {"molecule": "CC(C)NCC(O)COc1ccc(CC(N)=O)cc1", "note": "(stereo not given)", "MALAT1 nuclear FISH intensity": "-0.232 (inactive)"},
      {"molecule": "CC(C)[C@H](NC(=O)CNC(=O)OC(C)(C)C)C(=O)N[C@H](C=O)C(C)C", "MALAT1 nuclear FISH intensity": "-0.412 (inactive)"},
      {"molecule": "O=P(O)(O)C(Sc1ccc(Cl)cc1)P(=O)(O)O", "note": "[Tiludronate Disodium]", "MALAT1 nuclear FISH intensity": "1.17 (inactive)"},
      {"molecule": "CC(C)[C@H](N)C(=O)OCCOCn1cnc2c(=O)nc(N)[nH]c21", "MALAT1 nuclear FISH intensity": "-0.349 (inactive)"},
      {"molecule": "CN1CCc2cccc3c2[C@H]1Cc1ccc(O)c(O)c1-3", "MALAT1 nuclear FISH intensity": "-0.972 (inactive)"},
      {"molecule": "CNC(=O)[C@H]1O[C@@H](n2cnc3c(NCc4cccc(I)c4)ncnc32)[C@H](O)[C@@H]1O", "MALAT1 nuclear FISH intensity": "2.19 (inactive)"},
      {"molecule": "CC(O)(P(=O)(O)O)P(=O)(O)O", "note": "[Etidronate Disodium]", "MALAT1 nuclear FISH intensity": "-0.936 (inactive)"},
      {"molecule": "CNS(=O)(=O)Cc1ccc2[nH]cc(CCN(C)C)c2c1", "note": "[Sumatriptan Succinate]", "MALAT1 nuclear FISH intensity": "0.119 (inactive)"},
      {"molecule": "Cc1ccc(C)c(OCCCC(C)(C)C(=O)O)c1", "note": "[Gemfibrozil]", "MALAT1 nuclear FISH intensity": "-0.282 (inactive)"},
      {"molecule": "C[C@@H]1COCCN1c1cc(=O)n2c(n1)N(Cc1cncc(Cl)c1)[C@H](C(F)(F)F)CC2", "MALAT1 nuclear FISH intensity": "0.807 (inactive)"},
      {"molecule": "CNC(=O)c1cc(Oc2ccc(NC(=O)Nc3ccc(Cl)c(C(F)(F)F)c3)cc2)ccn1", "note": "[Sorafenib Tosylate]", "MALAT1 nuclear FISH intensity": "-1.08 (inactive)"},
      {"molecule": "OC[C@H]1NC[C@@H](O)[C@@H](O)[C@@H]1O", "note": "[1-Deoxymannojirimycin hydrochloride]", "MALAT1 nuclear FISH intensity": "-0.0492 (inactive)"},
      {"molecule": "Clc1ccc(-c2nc3sccn3c2/C=N/OCc2ccc(Cl)c(Cl)c2)cc1", "MALAT1 nuclear FISH intensity": "-1.62 (inactive)"},
      {"molecule": "C=CC[N+]1([C@H]2C[C@H]3[C@@H]4CC[C@H]5C[C@H](O)[C@@H](N6CCOCC6)C[C@]5(C)[C@H]4CC[C@]3(C)[C@H]2OC(C)=O)CCCC1", "note": "[Rocuronium Bromide]", "MALAT1 nuclear FISH intensity": "-0.874 (inactive)"},
      {"molecule": "CC(C)(C(=O)O)c1ccc(C(O)CCCN2CCC(C(O)(c3ccccc3)c3ccccc3)CC2)cc1", "note": "(stereo not given)", "MALAT1 nuclear FISH intensity": "0.113 (inactive)"},
      {"molecule": "NNC(=O)c1ccncc1", "note": "[Isoniazid]", "MALAT1 nuclear FISH intensity": "-0.86 (inactive)"},
      {"molecule": "Nc1nc(=O)[nH]cc1F", "note": "[Flucytosine]", "MALAT1 nuclear FISH intensity": "-0.522 (inactive)"},
      {"molecule": "COc1cc(NC(C)CCCN)c2ncccc2c1", "note": "(stereo not given) [Primaquine bisphosphate]", "MALAT1 nuclear FISH intensity": "-1.83 (inactive)"},
      {"molecule": "C=CCNc1ncnc2ccc(Br)cc12", "MALAT1 nuclear FISH intensity": "-1.43 (inactive)"},
      {"molecule": "CCN1CC(CCN2CCOCC2)C(c2ccccc2)(c2ccccc2)C1=O", "note": "(stereo not given)", "MALAT1 nuclear FISH intensity": "-0.153 (inactive)"},
      {"molecule": "CCCCOc1cc(CC2CNC(=O)N2)ccc1OC", "note": "(stereo not given)", "MALAT1 nuclear FISH intensity": "-1.02 (inactive)"},
      {"molecule": "CCCCC[C@H](O)/C=C/[C@@H]1[C@H]2C/C(=C/CCCC(=O)O)C[C@H]2C[C@H]1O", "note": "[Carbacyclin]", "MALAT1 nuclear FISH intensity": "-0.0941 (inactive)"},
      {"molecule": "O=C1C(O)=C([C@H]2CC[C@H](c3ccc(Cl)cc3)CC2)C(=O)c2ccccc21", "note": "[Atovaquone]", "MALAT1 nuclear FISH intensity": "1.11 (inactive)"},
      {"molecule": "Cc1cn([C@H]2C[C@H](N=[N+]=[N-])[C@@H](CO)O2)c(=O)[nH]c1=O", "note": "[Zidovudine]", "MALAT1 nuclear FISH intensity": "-0.336 (inactive)"},
      {"molecule": "Clc1ccc(C(c2ccc(Cl)cc2)[n+]2ccn(CC(OCc3ccc(Cl)cc3Cl)c3ccc(Cl)cc3Cl)c2)cc1", "note": "(stereo not given) [Calmidazolium chloride]", "MALAT1 nuclear FISH intensity": "-1.68 (inactive)"},
      {"molecule": "CC[C@]1(O)C[C@@H]2CN(CCc3c([nH]c4ccccc34)[C@@](C(=O)OC)(c3cc4c(cc3OC)N(C)[C@H]3[C@@](O)(C(=O)OC)[C@H](OC(C)=O)[C@]5(CC)C=CCN6CC[C@]43[C@@H]65)C2)C1", "note": "[Vinblastine]", "MALAT1 nuclear FISH intensity": "-1.59 (inactive)"},
      {"molecule": "CC/C=C\\C/C=C\\C/C=C\\CCCCCCCCCC(=O)O", "note": "[Eicosatrienoic acid (20:3 n-3)]", "MALAT1 nuclear FISH intensity": "1.31 (inactive)"},
      {"molecule": "Cn1c(=O)c2nc[nH]c2n(C)c1=O", "note": "[Theophylline]", "MALAT1 nuclear FISH intensity": "0.255 (inactive)"},
      {"molecule": "CCCCC[C@H](O)/C=C/[C@@H]1[C@H]2C/C(=C/CCCC(=O)O)O[C@H]2C[C@H]1O", "note": "[Prostaglandin I2]", "MALAT1 nuclear FISH intensity": "-0.613 (inactive)"},
      {"molecule": "CCCc1c(OCCCCc2nnn[nH]2)ccc(C(C)=O)c1O", "MALAT1 nuclear FISH intensity": "1.1 (inactive)"},
      {"molecule": "COc1ccc(C[C@@H]2c3cc(OC)c(OC)cc3CC[N@+]2(C)CCC(=O)OCCCCCOC(=O)CC[N@@+]2(C)CCc3cc(OC)c(OC)cc3[C@H]2Cc2ccc(OC)c(OC)c2)cc1OC", "note": "[Cisatracurium Besylate]", "MALAT1 nuclear FISH intensity": "-0.762 (inactive)"},
      {"molecule": "COc1ccc(C[C@H](N)C(=O)N[C@H]2[C@@H](O)[C@H](n3cnc4c(N(C)C)ncnc43)O[C@@H]2CO)cc1", "note": "[Puromycin.2HCl]", "MALAT1 nuclear FISH intensity": "2.03 (inactive)"}
    ]}
  ]
}
